Several values for one entry are separate records, joined by “and”; a condition that tells them apart may be missing. Identical values can stand only once. Compounds without any hit were thinned out: in the full panel of roughly 83,000, 20% have a hit.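 A percent growth of 40 corresponds to 60% growth inhibition; 0 means no net growth; -100 means all cells died. Active threshold: below 10.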 Activity calls are given as the source filed them.

The source of these data is PubChem BioAssay (NCI).

In the test the test system is MDA-MB-468 breast. As to the kind of experiment: NCI-60 one-dose screen, 48 h (100 = growth as untreated, 0 = no growth, -100 = all killed). Conditions: 10 µM unless noted.
Regarding `COc1ccc2nc3cc(Cl)ccc3c(NCCNCC(O)CO)c2c1` (stereo not drawn), the growth is -8.61% (active).
The result for `COC(=O)c1c2c(c(C)[n+]([O-])c1C)C(=O)C(NCc1ccc(F)c(F)c1)=CC2=O` reads -26.1% (active).
The result for `CC(CN(C)C)CN1c2ccccc2Sc2ccccc21` (stereo not drawn) reads 40.2% (inactive) and 73.1% (inactive) and 64% (inactive); that for `CCN(CC)CC#CCOC(=O)[C@]1(C)CCC[C@@]2(C)[C@H]1CC(C=O)=C1C=C(C(C)C)CC[C@@H]12`, 41.5% (inactive); that for `NC(=O)CC1(O)C=C(Br)C(=O)C(Br)=C1`, -9.32% (active).
`CCCCCCCCCCCCNC(=O)N[C@H](C(=O)N[C@H]1/C=C/OCCNC(=O)/C=C/[C@H](C(C)C)NC1=O)C(C)C`: the growth was 15.5% (inactive).
As for `O=C(Nc1cc(Br)ccn1)c1cc2cc(Nc3nc(-c4ccccc4)nc4ccccc34)ccc2oc1=O`, the growth was 123% (inactive).
The result for `Nc1nc2ccc(-c3nc4ccc5[nH]ncc5c4c4c3CCC4)cc2s1` reads -5.96% (active).
The result for `Cc1ccc2c(n1)C(=O)C(Cl)=C(Nc1ccccc1C(=O)OC(C)(C)C)C2=O` reads -76.5% (active); that for `O=C(O)/C=C\C(=O)N1C/C(=C\c2ccccc2Cl)C(=O)/C(=C/c2ccccc2Cl)C1`, -75.2% (active); that for `COc1ccc(-c2nocc2-c2cc(OC)c(OC)c(OC)c2)cc1`, -15.5% (active).
`c1ccc(-c2cn3nc(-c4c[nH]c5ccccc45)sc3n2)cc1`: the growth was 77.9% (inactive).
With `COc1cc(OC)c(S(=O)(=O)NNC(=O)c2ccncc2)cc1C(=O)/C=C/c1ccc(C)cc1` the figure was 38.3% (inactive).
